This note sets out measurements from PubChem BioAssay (NCI).

Molecules are shown by their SMILES. Values joined by “and” are separate entries in the source; they are usually repeats but may differ in a detail not shown here. Equal entries are not always repeated. The panel holds about 79,000 compounds, 15% with a hit somewhere; the sample as a whole holds those more often. Values without a mark were called inactive. Active and inactive are the calls of the source. Cut-off read from the data, not from the text of the source: active = growth inhibition above about 70%; inactive = the rest.

The nature of the experiment: NCI Yeast Anticancer Drug Screen. Data for the bub3 strain (AID 167). The settings on record: S. cerevisiae bub3 mutant strain, active compounds read high. As to the method: Growth inhibition of yeast strains with defined genetic alterations is measured as a screen for potential anti-cancer activity. Selected strains with alterations in DNA damage repair or cell cycle control were exposed to compounds and growth inhibition was measured relative to vehicle treated controls. The strain used in this assay is bub3

[1] abbreviates: at 5.0 µM (retest, dose inferred, filed as 0.5).
Setting [2] is: at 50.0 µM (retest, dose inferred, filed as 5.0).

`OCCOSCCO`: the growth inhibition reads like this: under setting [1], 2%; under setting [2], 6%; (at 50.0 µM) -6.5%.
For `Oc1ccc(Br)cc1Sc1cc(Br)ccc1O`, the growth inhibition was 16% under setting [1], 99% (active) under setting [2] and 99.2% (active) (at 50.0 µM).
On to `CCCCC(=O)c1ccc([N+](=O)[O-])o1`, for which the growth inhibition by setting is: under setting [1], 45%; under setting [2], 100% (active).
As to `Cc1cc(C(N)=O)cc(C)c1C(=O)OCCCl`, the growth inhibition under setting [1] is -2%, the growth inhibition under setting [2] is -2% and the growth inhibition (at 50.0 µM) was 51.9%.
Regarding `N#C/C(=N\Nc1ccc(Cl)cc1)C(=O)C1CC1`, the growth inhibition under setting [1] is 51%, the growth inhibition under setting [2] was 78% (active) and the growth inhibition (at 50.0 µM) was 77.4% (active).
Take `COc1ccc2nc3cc(Cl)ccc3c(NCCCCCN3CCCCC3)c2c1`: the growth inhibition was -4% under setting [1], 4% under setting [2] and 59.4% (at 50.0 µM).
The matching figures for `Nc1ccc(-c2ccc(N)c(S(=O)(=O)O)c2)cc1S(=O)(=O)O`: 6%, 15% and 33.2%.
The like results for `CCOC(=O)c1[nH]c(C#N)c(C(=O)OCC)c1C` were, in that order, 3%, 48% and 53.2%.
The like results for `COc1ccc(C(Cn2ccnc2)Sc2ccc(Cl)c(Cl)c2)cc1` (configuration not stated) were, in that order, 76% (active), 98% (active) and 86.5% (active).
Turning to `COC(=O)Nc1nc2ccc(C3(c4ccc(F)cc4)OCCO3)cc2[nH]1`, the growth inhibition is 22% under setting [1], 72% (active) under setting [2] and 84.1% (active) (at 50.0 µM).
The matching figures for `Cn1c(COC(=O)NC2CCCCC2)c(COC(=O)NC2CCCCC2)c2ccc3cc(Cl)c(Cl)cc3c21`: 15%, 30% and 72.7% (active).
The like results for `CCOC(=O)COc1cc(-c2ccccc2F)nc2cc3c(cc12)OCO3` were, in that order, -29%, 36% and 65.8%.
With `NC(=S)Nc1ccc2c(c1)Cc1ccccc1-2`, the growth inhibition is, setting by setting: under setting [1], 0%; under setting [2], 58%; (at 50.0 µM) 47%.
The like results for `CC1CC(C)(C)OB(OC(C)CC(C)(C)OB2OC(C)CC(C)(C)O2)O1` (configuration not stated) were, in that order, 1%, -33% and 17.7%.
With `C[N+](C)(C)c1ncnc2c1ncn2C1CC(O)C(CO)O1` (configuration not stated), the growth inhibition (at 50.0 µM) was -33% and 10.6%.
